Bioassay records as filed in PubChem BioAssay.
Only some compounds are listed: those with a hit (about 5.1% of all), similar ones and a draw of the others.
CRFR2-BP antag: antagonists of CRF-BP/CRF-R2 complex, primary screen, cell-based, HEK293, calcium dye fluorescence, uHTS; CRF-induced calcium fluorescence; inhibition, % at 11.8 µM; 350,000 compounds, 0.59% hits; AID 588475, 2011;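 active = inhibition of the ligand-induced calcium signal above about 50% at the single tested concentration, limit read from the data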
GRIN3A LBD mod: binders of NR3A ligand-binding domain, primary screen, biophysical, differential scanning fluorimetry, uHTS; Glutamate receptor ionotropic, NMDA 3A (GRIN3A) ligand-binding domain; NR3A LBD differential scanning fluorimetry, Tm shift; 0% = protein alone, 100% = glycine-bound protein; Tm shift relative to glycine control, % at 25 µM; 340,000 compounds, 2.5% hits;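 active = melting temperature shift of at least 10% of the positive control shift, at one fixed dose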
CRFBP-R2 agonist: agonists of CRF-BP/CRF-R2 complex, primary screen, cell-based, HEK293, calcium dye fluorescence, uHTS; 350,000 compounds, 0.46% hits; calcium dye fluorescence (FLIPR); percent of saturating CRF peptide response; activation, % at 13.2 µM; CRF-binding protein / CRF receptor 2 complex (human);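 active = activation of at least 50%, plus an integration ratio under a set limit after plate pattern correction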;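 note: plate controls were neutral control wells without compound for no effect and CRF at EC100 for full effect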
MPTP block: mitochondrial permeability transition pore inhibitors, primary screen, biochemical, isolated mouse mitochondria, absorbance; 360,000 compounds, 1.4% hits; inhibition, % at 10 µM; Ca2+ swelling absorbance, 30 min;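 active = inhibition of 50% or more, scaled per plate between neutral and stimulator controls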;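 note: 0% = DMSO wells given calcium and 100% = 1 mM EGTA wells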
ANO1 block: TMEM16A chloride channel inhibitors, primary screen, cell-based, HTS; Anoctamin-1 (Mus musculus), Q8BHY3; HEK293 TMEM16A/YFP iodide influx fluorescence, ionomycin; normalized B-score (activity score, 25-100; higher = stronger inhibition) at 10 µM; 310,000 compounds, 1.2% hits; AID 588511, 2011;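 active = ratio plate-corrected score three or more library SD toward inhibition, starting fluorescence score within five deviations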;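 note: score derived from kinetic fluorescence span divided by baseline fluorescence per well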
Target sequence (Q8BHY3 whole entry, looked up): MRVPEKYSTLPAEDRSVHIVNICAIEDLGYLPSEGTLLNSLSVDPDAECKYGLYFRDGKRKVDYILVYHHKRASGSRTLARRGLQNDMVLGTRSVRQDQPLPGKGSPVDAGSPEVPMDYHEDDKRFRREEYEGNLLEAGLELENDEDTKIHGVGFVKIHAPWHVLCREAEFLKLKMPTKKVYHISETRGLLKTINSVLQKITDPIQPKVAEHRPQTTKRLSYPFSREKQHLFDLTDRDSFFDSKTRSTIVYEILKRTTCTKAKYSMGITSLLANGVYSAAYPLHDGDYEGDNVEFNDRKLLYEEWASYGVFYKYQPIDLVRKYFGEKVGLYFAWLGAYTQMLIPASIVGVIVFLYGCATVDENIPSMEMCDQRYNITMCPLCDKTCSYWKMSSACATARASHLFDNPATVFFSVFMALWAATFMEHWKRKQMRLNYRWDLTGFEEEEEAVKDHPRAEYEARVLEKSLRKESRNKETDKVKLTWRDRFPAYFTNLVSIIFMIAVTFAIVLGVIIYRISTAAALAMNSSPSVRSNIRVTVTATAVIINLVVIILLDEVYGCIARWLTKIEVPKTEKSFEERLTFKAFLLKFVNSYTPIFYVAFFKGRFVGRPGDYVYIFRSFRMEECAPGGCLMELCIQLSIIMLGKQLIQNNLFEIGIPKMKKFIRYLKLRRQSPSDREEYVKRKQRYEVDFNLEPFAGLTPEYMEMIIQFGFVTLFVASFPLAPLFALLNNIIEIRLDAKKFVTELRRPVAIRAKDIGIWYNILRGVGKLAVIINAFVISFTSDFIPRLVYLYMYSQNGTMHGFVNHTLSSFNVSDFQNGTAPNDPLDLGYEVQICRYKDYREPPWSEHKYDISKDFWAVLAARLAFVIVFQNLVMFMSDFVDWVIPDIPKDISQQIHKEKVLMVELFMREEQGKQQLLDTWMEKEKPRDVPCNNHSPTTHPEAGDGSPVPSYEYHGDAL
ANO1 activ: TMEM16A chloride channel activators or potentiators, primary screen, cell-based, HTS. Anoctamin-1 (Mus musculus), Q8BHY3. HEK293 TMEM16A/YFP-H148Q/I152L, iodide quench fluorescence; active compounds read low. B-score at 10 µM. 340,000 compounds, 0.3% hits. AID 623877, 2012;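 active = fluorescence-ratio B-score plate-corrected deviation score at least 3 library SD below zero, with starting fluorescence score within 5 deviations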;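 note: channel opened by trigger with iodide after compound preincubation; score built on the fluorescence ratio of max minus min over baseline; more negative score means more quench and so TMEM16A activation or potentiation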
Numbers without * were called inactive; i = inactive; / = no result shown.

SMILES	CRFR2-BP antag	GRIN3A LBD mod	CRFBP-R2 agonist	MPTP block	ANO1 block	ANO1 activ
COC(=O)N(C)C[C@H]1OCc2cnnn2CCCC(=O)N([C@@H](C)CO)C[C@H]1C	-23	/	-1	-2	/	/
O=C(COC(=O)c1ccc(S(=O)(=O)N2CCCCC2)cc1)NCc1ccccc1	-4	2	1	1	/	i
Cc1cccc(S(=O)(=O)C(C#N)c2nc3ccccc3nc2N2CCCC2)c1 (stereo unspecified)	-17	-4	64*	0	i	i
O=C(CN1CCN(C(=O)c2ccco2)CC1)Nc1c2c(nc3c1CCC3)CCCC2	72*	2	2	0	/	i
O=C(O)C1=CCCNC1	57*	-1	-1	-5	i	i
CC(NC(=O)c1ccccc1Cl)C(=O)O (stereo unspecified)	1	-1	0	-2	i	i
NC(=O)c1c(NC(=O)c2ccccc2)sc2c1CCN(Cc1ccccc1)C2	-182	0	178*	1	i	i
O=C(O)COc1ccc(Nc2ccccc2)cc1	0	-1	-2	-2	i	i
COC1OC(c2ccccc2)=C(c2cnc(N)nc2)c2ccc(F)cc21 (stereo unspecified)	/	/	/	-2	/	/
CCOC(=O)c1c(C)[nH]c(C(=O)OCC(=O)N2CCN(S(=O)(=O)c3ccc(C)cc3C)CC2)c1C	-9	-3	3	0	/	i
COc1ccc(S(=O)(=O)N2CCN(C(=O)CCCN3C(=O)NC4(CCCC4)C3=O)CC2)cc1	55*	3	-1	0	/	i
Cc1cccc(N2C(=O)c3cccc4cccc(c34)C2=O)c1	11	3	-7	0	i	i
COc1ccc(C(=O)N2CCCCC2c2cc(C(=O)NCc3ccc(F)cc3)no2)cc1 (stereo unspecified)	/	/	/	1	/	/
N/C(=N\OC(=O)c1ccc2ccccc2c1)c1ccc(Br)cc1	4	24*	-2	5	i	i
Cc1nn(CC(=O)NCCCN2C(C)CCCC2C)c(=O)c2cc3occc3n12 (stereo unspecified)	5	0	0	-4	i	i
Cc1nc(CC(=O)Nc2nccs2)cs1	7	-4	3	0	i	i
CC(C)NS(=O)(=O)c1ccc(OCC(=O)NCc2ccccc2)cc1	-2	11*	0	-2	i	i
O=C(NNC(=O)C12CC3CC(CC(C3)C1)C2)c1ccccc1[N+](=O)[O-]	-2	-1	1	0	i	i
COc1ccc(N(CC(=O)NC2CC3CCC2C3)S(=O)(=O)c2ccccc2)cc1Cl (stereo unspecified)	-30	0	2	0	i	i
Cc1ccc(C(=O)c2c[nH]c(C(=O)NCCCN3CCOCC3)c2)cc1	39	1	0	0	i	i
CCn1c(CNC(=O)Cc2ccc(OC)cc2)nnc1SCC(=O)c1ccccc1	-5	0	1	-1	/	-35*
Nc1nonc1-n1nnc(C(=O)N/N=C/c2cccc(Cl)c2)c1CSc1ccc(Cl)cc1	-2	33*	7	2	i	i
COc1ccc(Cl)cc1NC(=O)c1nnn(CC(=O)Nc2ccc(C)c(C)c2)c1N	5	14*	2	3	i	i
Cc1c(Cl)c([N+](=O)[O-])nn1CC(=O)NC1CCCCC1	99*	-2	2	9	i	i
CC(=O)Nc1ccc(NC(=O)C(C)N(C)CC(=O)Nc2ccccc2Br)cc1 (stereo unspecified)	-6	2	0	1	i	i
SMILES	CRFR2-BP antag	GRIN3A LBD mod	CRFBP-R2 agonist	MPTP block	ANO1 block	ANO1 activ
c1ccc2c(c1)[nH]c1c(NCC3CCCO3)ncnc12 (stereo unspecified)	-1	0	-2	-2	i	i
O=C(CNc1ccc2ccccc2c1)N/N=C/C=C/c1cccc([N+](=O)[O-])c1	35	22*	-2	1	i	i
CCOC(=O)C1(CCOc2ccccc2)CCN(Cc2ccc(-n3cccn3)cc2)CC1	-13	1	1	-1	25*	i
CCN(C(=O)c1cnc(NC(C)C)cc1C(F)(F)F)c1ccc(Cl)cc1	0	1	-1	0	i	i
O=C(COc1ccc(S(=O)(=O)N2CCOCC2)cc1)Nc1cccc([N+](=O)[O-])c1	13	19*	-1	0	i	i
O=C(NC(=S)Nc1ccc2[nH]c(=O)[nH]c2c1)c1cccc(F)c1	-3	0	0	-1	i	i
CC(=O)Cc1cc(O)c2ccccc2c1OC(=O)c1ccc(Br)cc1	68*	5	-2	3	i	i
COc1cc(S(=O)(=O)Nc2ccc(C)cc2)ccc1N=Cc1c(C)[nH]n(-c2ccc(C)cc2)c1=O	-2	28*	-2	-1	i	i
COC(=O)c1ccc(OCC(O)CN2C(=O)c3ccccc3S2(=O)=O)cc1 (stereo unspecified)	58*	-5	10	-2	i	i
CC(=O)Nc1sc(-c2ccc(Cl)cc2)nc1-c1ccccc1	4	-1	-2	0	i	i
COc1ccc(OC)c(/C=C2\SC(N3CCCC(C)C3)=NC2=O)c1 (stereo unspecified)	5	-2	-4	1	100*	i
CCCCNC(=O)C1c2ccccc2OCC(=O)N1Cc1ccccc1 (stereo unspecified)	/	/	/	0	/	/
Cn1c(=O)cc(C(=O)N/N=C/c2ccc(Cl)cc2)[nH]c1=O	1	13*	0	0	i	i
C(=Cc1c[nH]c2ccccc12)c1ccc2ccccc2n1	-55	22*	25	2	/	i
O=C(CSCc1ccc(Cl)cc1)N/N=C/c1ccc(OCC(=O)Nc2ccccc2)cc1	-11	10*	3	-7	i	i
Cc1ccc(N(C(=O)c2csnn2)C(C(=O)NC2CCCCC2)c2ccncc2)cc1 (stereo unspecified)	-4	1	-1	1	i	i
COc1ccc(NC(=O)c2cc(C)nc3ccccc23)cc1S(=O)(=O)N1CCOCC1	-12	-2	2	2	/	i
CCOC(=O)c1ccc(NC(=O)COc2ccc(-n3cnnn3)cc2)cc1	4	31*	3	4	i	i
Cc1ccc(-c2noc(CCC(=O)Nc3ccc(C)cn3)n2)cc1	14	11*	-1	3	i	i
Cc1ccc(NC(=O)COc2ccc(/C=N/NC(=O)CSCc3ccccc3)cc2)cc1	11	18*	1	-1	i	i
